Measured values from ChEMBL document CHEMBL3988442, “University of Dundee, Small-Polar-MMV Screening Library” (2021).

Target: T1, Methionyl-tRNA synthetase, putative (Leishmania donovani (strain BPK282A1)) (UniProt E9BF75)
T1 sequence (whole entry): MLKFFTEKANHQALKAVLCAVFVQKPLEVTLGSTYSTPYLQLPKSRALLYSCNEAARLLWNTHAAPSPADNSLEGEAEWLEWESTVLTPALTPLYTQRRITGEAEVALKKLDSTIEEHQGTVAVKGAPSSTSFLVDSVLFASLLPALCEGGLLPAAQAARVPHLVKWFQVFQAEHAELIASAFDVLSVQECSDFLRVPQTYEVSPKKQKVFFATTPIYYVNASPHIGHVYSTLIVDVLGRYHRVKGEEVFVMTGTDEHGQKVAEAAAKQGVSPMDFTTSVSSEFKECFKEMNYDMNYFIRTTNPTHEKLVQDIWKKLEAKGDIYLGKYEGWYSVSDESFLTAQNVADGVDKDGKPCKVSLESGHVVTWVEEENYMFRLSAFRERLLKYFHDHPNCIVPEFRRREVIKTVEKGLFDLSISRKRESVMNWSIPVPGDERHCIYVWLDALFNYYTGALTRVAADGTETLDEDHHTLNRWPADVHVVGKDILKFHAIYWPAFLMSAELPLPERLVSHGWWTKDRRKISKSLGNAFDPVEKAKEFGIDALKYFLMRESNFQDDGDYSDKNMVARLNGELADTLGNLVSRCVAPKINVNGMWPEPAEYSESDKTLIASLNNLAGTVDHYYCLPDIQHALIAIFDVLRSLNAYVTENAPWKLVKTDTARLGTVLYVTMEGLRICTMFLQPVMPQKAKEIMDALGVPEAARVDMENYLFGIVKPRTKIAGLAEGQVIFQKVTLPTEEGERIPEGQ
Test: Leishmania donovani Methionine tRNA synthetase (LdMetRS):v7. Dose response assay
Format: functional
Set-up: conc 80 nM, time 150 minutes

In the case of `COC1CCCC(Nc2nc(Nc3ccc(F)c(F)c3)nc3c2cnn3C)C1` (stereo unspecified), the PXC50 (BOTTOM 3.912528548, HILLSLOPE 1.076870083, MAX_EFFECT 68.97196262, TOP 71.78159337) is reported as 5.18, the PXC50 (BOTTOM 5.265177704, HILLSLOPE 1.728535848, MAX_EFFECT 54.8245614, TOP 53.52484427) is reported as 5.16 and the PXC50 (BOTTOM 8.334941311, HILLSLOPE 1.334767366, MAX_EFFECT 54.01869159, TOP 53.22848094) is reported as 5.23. The PXC50 (BOTTOM -8.876719942, HILLSLOPE 0.681128814, MAX_EFFECT 53.21888412, TOP 100.0) was 4.53, the PXC50 (MAX_EFFECT 40.38004751) was under 4 and the PXC50 (MAX_EFFECT 46.81933842) was under 4.

With `CCN(CCN(C)C)c1nc(CCN)nc2sc(C)c(C)c12` the PXC50 (BOTTOM 1.153434253, HILLSLOPE 1.801290913, MAX_EFFECT 65.59139785, TOP 100.0) was 4.17, the PXC50 (BOTTOM 3.323089956, HILLSLOPE 2.865245269, MAX_EFFECT 53.13531353, TOP 100.0) was 4.01 and the PXC50 (BOTTOM 7.056148009, HILLSLOPE 0.845689164, MAX_EFFECT 65.90909091, TOP 100.0) was 4.25. It also gave a PXC50 (BOTTOM 9.733141468, HILLSLOPE 1.108067768, MAX_EFFECT 69.89795918, TOP 94.34728341) of 4.35 and a PXC50 (BOTTOM -2.908093481, HILLSLOPE 0.556623138, MAX_EFFECT 55.79710145, TOP 100.0) of 4.03.

`CCc1ccc(-c2cc(C(F)(F)F)nc(N3CCC(N)CC3)n2)cc1` gave a PXC50 (BOTTOM 0.706388919, HILLSLOPE 2.15610203, MAX_EFFECT 103.8387716, TOP 100.0) of 4.56, a PXC50 (BOTTOM 1.827311561, HILLSLOPE 2.684909792, MAX_EFFECT 98.40510367, TOP 100.0) of 4.35 and a PXC50 (BOTTOM 4.066049008, HILLSLOPE 2.434171465, MAX_EFFECT 89.60138648, TOP 100.0) of 4.34. It also gave a PXC50 (BOTTOM 4.927859372, HILLSLOPE 1.513560957, MAX_EFFECT 87.5, TOP 100.0) of 4.46 and a PXC50 (BOTTOM -3.243969643, HILLSLOPE 5.145586142, MAX_EFFECT 85.90604027, TOP 95.73252463) of 4.19.

Work on `COc1ccc(OC)c(C2CCN(c3ccc4cc[nH]c4n3)C2)c1` (stereo unspecified) yielded a PXC50 (BOTTOM 1.480634741, HILLSLOPE 1.299916262, MAX_EFFECT 56.52173913, TOP 100.0) of 4.07, a PXC50 (BOTTOM -1.247583822, HILLSLOPE 1.089672094, MAX_EFFECT 58.06451613, TOP 100.0) of 4.11 and a PXC50 (BOTTOM -8.715782986, HILLSLOPE 1.383269592, MAX_EFFECT 51.81518152, TOP 100.0) of 4.09. It also gave a PXC50 (MAX_EFFECT 37.4800638) of under 4 and a PXC50 (MAX_EFFECT 42.80230326) of under 4.

Work on `O=C(O)CN1CCC(F)(F)C2(CCN(c3ccccc3)C2)C1` (stereo unspecified) yielded a PXC50 (BOTTOM 0.682019073, HILLSLOPE 1.183129542, MAX_EFFECT 69.01408451, TOP 100.0) of 4.25, a PXC50 (BOTTOM 1.497780238, HILLSLOPE 1.024260355, MAX_EFFECT 65.37037037, TOP 100.0) of 4.23 and a PXC50 (BOTTOM -1.515302198, HILLSLOPE 0.859784414, MAX_EFFECT 63.76811594, TOP 100.0) of 4.28. It also gave a PXC50 (BOTTOM -4.436470638, HILLSLOPE 1.966892025, MAX_EFFECT 57.61821366, TOP 100.0) of 4.1 and a PXC50 (BOTTOM -10.23367543, HILLSLOPE 2.537985382, MAX_EFFECT 60.54421769, TOP 60.60381795) of 4.54.
